Compounds with a hit are over-represented: about 21% of the library has one in this group of screens.
SARS PLP yeast = qHTS of Yeast-based Assay for SARS-CoV PLP. S. cerevisiae expressing SARS-CoV PLpro, growth rescue. Potency, µM (highest dose often 32.9 µM), usual class: activators. 330,000 tested, 0.19% active; note: nearly all actives have a fitted effect of over 55% in size
Pf growth 48h = Primary qHTS for delayed death inhibitors of the malarial parasite plastid, 48 hour incubation | 310,000 tested, 5.9% active | Potency, µM (highest dose often 28.7 µM), actives largely listed as inhibitors | P. falciparum luciferase growth in erythrocytes, 48 h | AID 504832, 2011; active = well fitted inhibition curve with a large enough effect; inconclusive = small, poorly fitted or top-dose-only effect, or another doubt; inactive = no such curve, though single readings can be large or run the other way
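First compound was added to culture medium, then infected red cells at 0.1% parasitemia and 2% hematocrit (final). After incubation at 37 C under 5% CO2, luciferase detection reagent was dispensed and light output recorded.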
NS1 inh = qHTS Assay for Inhibitors of Influenza NS1 Protein Function; Potency, µM (highest dose often 46.1 µM); 270,000 tested, 0.4% active; AID 2326, 2010; note: actives are rising curves; nearly all actives have a fitted effect of over 50% in size
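OD600 was taken as the measure of yeast growth restored by compound in an NS1-expressing S. cerevisiae strain. Cells had been washed out of glucose medium and diluted 1:100 into galactose -URA medium, pH 6.0.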
Shiga toxin inh = A qHTS for Small Molecule Inhibitors of Shiga Toxin. 290,000 tested, 9.2% active. Vero cells, Shiga toxin protein synthesis inhibition reporter. inhibition, % at 38.7 µM. AID 2315, 2010; in the data active = inhibition mostly above about 28%, no sharp cut-off; inactive = mostly below about 43%
Pf growth 96h = Primary qHTS for delayed death inhibitors of the malarial parasite plastid, 96 hour incubation. Potency, µM (series often up to 28.7 µM), usual class: inhibitors. AID 504834, 2011. P. falciparum luciferase reporter growth, 96 h. 320,000 tested, 6.9% active; active = well fitted inhibition curve with a large enough effect; inconclusive = small, poorly fitted or top-dose-only effect, or another doubt; inactive = no such curve, though single readings can be large or run the other way
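Plates of compound plus infected erythrocytes (2% hematocrit, 0.05% parasitemia final) incubate 96 hours, 37 C, 5% CO2. Detection reagent added; reduced luminescence from the parasites' luciferase reporter flags inhibition.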
Cycloheximide cs = Cycloheximide Counterscreen for Small Molecule Inhibitors of Shiga Toxin | max response, % | cell reporter, cycloheximide protein synthesis inhibition counterscreen | AID 2314, 2010 | 300,000 tested, 12% active; in the data active = max response mostly above about 13%, no sharp cut-off; inactive = mostly below about 14%; note: read at 38.3 µM for the half of the compounds with a filed dose
Large screens that a line does not name were inactive; ! = a repeat was not active. Unless noted, calls come from the whole dose curve.

O=C1CN(C(=O)COC(=O)C2CCN(S(=O)(=O)c3ccccc3C(F)(F)F)CC2)c2ccccc2N1	Pf growth 48h 3.7µM (no result: Pf growth 96h)
O=C1CCCc2c1cc(C(=O)Nc1ccc(Br)cn1)c(=O)n2-c1ccccc1	Pf growth 48h 4.15µM
COC(=O)c1cccc(COC(=O)c2cccnc2SC)c1	Cycloheximide cs 21 (no result: Pf growth 96h)
O=C(NCc1nc(-c2ccc(C(F)(F)F)cc2)no1)Nc1ccc(OC(F)(F)F)cc1	none
Cc1ccc(/C=N/N2CCN(c3ccccn3)CC2)o1	Shiga toxin inh 75, Cycloheximide cs 35
Cc1ccc(S(=O)(=O)Nc2cc(C)cn(Cc3ccc(F)cc3)c2=O)cc1	Pf growth 48h 0.21µM, Pf growth 96h inconclusive
N=C(c1ccc([N+](=O)[O-])cc1)N1CCCCC1	none
CC1=CC(c2ccccc2)n2nnnc2N1 (stereo not drawn)	NS1 inh inconclusive
CCOC(=O)c1sc(Nc2nc3ccc(OC)cc3s2)cc1C	Pf growth 48h inconclusive, Shiga toxin inh 73.8, Pf growth 96h inconclusive, Cycloheximide cs 41.2
FC(F)OC(Cl)C(F)(F)F (stereo not drawn)	none (no result: SARS PLP yeast, NS1 inh, Shiga toxin inh, Cycloheximide cs)
C/[N+]([O-])=C/c1c(OCc2ccccc2)ccc2ccccc12	none
O=C(CCCC(=O)N1CCc2ccccc21)N1CCc2ccccc21	none
N#CC(C#N)=C1NC2(CCCC2)Cc2ccccc21	Pf growth 48h inconclusive, Pf growth 96h 3.29µM
O=C(Nc1ccccc1)O/N=C/c1ccc(F)cc1	Shiga toxin inh 54, Cycloheximide cs 27
CCN(Cc1ccncc1)C(=O)c1cc(COc2ccc(F)cc2F)on1	Pf growth 96h inconclusive
COc1cc2[nH]c(C(=O)N3CCC(Cc4ccccc4)CC3)cc2c(OC)c1OC	Pf growth 48h 3.3µM, Pf growth 96h 3.7µM
O=c1oc2c(CN3CCOCC3)c(O)ccc2c2c1CCC2	Pf growth 96h inconclusive
O=C(O)c1ccccc1C(=O)Nc1cccc([N+](=O)[O-])c1	Pf growth 48h inconclusive
Cc1noc(C)c1CC(=O)N1CCCC(C(=O)c2ccc(C(C)(C)C)cc2)C1 (stereo not drawn)	Pf growth 48h inconclusive, Pf growth 96h inconclusive
CCCc1nc2c(=O)[nH]c3ccccc3c2o1	Pf growth 48h inconclusive
CCOc1ccc(NC(=O)C(C)Oc2ccccc2C(=O)Nc2ccc(C)c(Cl)c2)cc1 (stereo not drawn)	Pf growth 48h inconclusive, Shiga toxin inh 111, Pf growth 96h inconclusive, Cycloheximide cs 22
CNCC(C)COc1ccccc1OCc1ccccc1 (stereo not drawn)	Pf growth 48h inconclusive, Pf growth 96h 11.7µM
COc1ccccc1N1CCN(C2CCCN(Cc3ccc(Cl)cc3)C2)CC1 (stereo not drawn)	Pf growth 96h 13.1µM
COc1cc(/C=N\NC(C)=O)ccc1OC/C=C/c1ccccc1	Pf growth 48h inconclusive, Pf growth 96h inconclusive
C/C(=N\N=C\c1ccc(N(C)C)cc1)c1cccc([N+](=O)[O-])c1	Shiga toxin inh 50, Pf growth 96h inconclusive, Cycloheximide cs 37
COc1ccc(Cl)cc1NC(=O)N1CCN(c2ccccc2OC)CC1	Pf growth 48h 6.6µM, Pf growth 96h inconclusive
CCc1nc(Nc2ccncc2)c2oc3ccccc3c2n1	Pf growth 48h 13.1µM (no result: Pf growth 96h)
Cc1ccccc1-c1nn(-c2ccc(F)cc2F)cc1CNCCN(C)C	Pf growth 48h inconclusive, Pf growth 96h 13.1µM
Cc1ccc(-n2nnnc2SCc2nnc(-c3ccccc3Br)o2)c(C)c1	Pf growth 48h inconclusive (no result: Pf growth 96h)
C/C=C/C(O)c1ccc2ccccc2c1 (stereo not drawn)	Shiga toxin inh 26!, Pf growth 96h inconclusive, Cycloheximide cs 20!
CCOC(=O)c1c(CN(CC)CC)oc2ccc(OC)cc12	Pf growth 48h inconclusive, Pf growth 96h 14.7µM
O=C1c2cccnc2C(=O)N1Cc1ccc(S(=O)(=O)N2CCOc3ccc(Cl)cc32)cc1	Pf growth 96h inconclusive
O=C(CCCNC(=O)c1ccc(Cl)cc1)Nc1ccc(Br)cc1	none
O=C(NC1CCCC1)c1cc(=O)[nH]c2ccccc12	Pf growth 96h inconclusive (no result: SARS PLP yeast)
N.N.N.N.N.N.N.N.N.N.N.N.N.N.O.O.[Cl-].[Cl-].[Cl-].[Cl-].[Cl-].[Cl-].[Ru].[Ru].[Ru]	none (no result: SARS PLP yeast, Pf growth 48h, Shiga toxin inh, Pf growth 96h, Cycloheximide cs)
CC(=O)c1cccc(NC(=O)c2ccc(Br)o2)c1	Shiga toxin inh 63, Cycloheximide cs 24
O=C(O)c1cc(Cl)c2c(c1)OCO2	none
CCOC(=O)CNC(=O)/C=C/c1ccc2c(c1)OCO2	Pf growth 96h inconclusive, Cycloheximide cs 18.5 (no result: NS1 inh)
CCOC(=O)c1sc(Nc2ccc(F)cc2)nc1C	Shiga toxin inh 80, Cycloheximide cs 28 (no result: NS1 inh)
c1ccc(CSc2nnc3ccc(-c4ccco4)nn23)nc1	Shiga toxin inh 66.7, Pf growth 96h inconclusive, Cycloheximide cs 34.1 (no result: NS1 inh)
COc1ccc(Nc2oc(-c3ccc(Cl)cc3)nc2C#N)cc1	Shiga toxin inh 84, Cycloheximide cs 30
Cc1ccc2c(C)nc(NC3=NCN(CCc4ccccc4)CN3)nc2c1	Pf growth 48h 2.62µM
N/C(=N\OC(=O)CCN1C(=O)c2ccccc2C1=O)c1ccccn1	Pf growth 96h inconclusive
COc1ccc(NC(=O)C(=O)NCCC2CCCCN2S(=O)(=O)c2ccc(F)cc2)cc1 (stereo not drawn)	Pf growth 48h inconclusive, Pf growth 96h inconclusive (no result: NS1 inh, Shiga toxin inh, Cycloheximide cs)
COc1cccc(C(=O)Oc2ccc(N3C(=O)CCC3=O)c(C)c2)c1	none
COc1ccc2oc(C(=O)N(C)Cc3ccc4c(c3)OCCO4)c(C)c2c1	none (no result: NS1 inh, Shiga toxin inh, Cycloheximide cs)
S=c1[nH]nc(C2CCCCC2)n1/N=C/c1ccccn1	none
CCSc1ccc([C@@H]2[C@@H]3C(=O)N(CC)C(=O)[C@@H]3[C@]3(C(=O)OC)CCCN23)cc1	Pf growth 48h 10µM, Pf growth 96h inconclusive (no result: NS1 inh, Shiga toxin inh, Cycloheximide cs)
Cc1ccc(NC(=O)Nc2cccn(Cc3c(F)cccc3Cl)c2=O)cc1	Pf growth 96h 5.2µM
CCCSCCCNC(=O)Cn1c(=O)c2cccn2c2ccccc21	Pf growth 96h inconclusive
COc1cccc(Nc2nc(-c3sc(NC(=O)c4ccco4)nc3C)cs2)c1	Pf growth 48h inconclusive, Pf growth 96h 13.1µM
CCN(CC)S(=O)(=O)c1ccc(NC(=O)C2CCCN(C(=O)c3ccc(Cl)cc3)C2)cc1 (stereo not drawn)	Pf growth 48h inconclusive, Pf growth 96h inconclusive
Cc1ccccc1NC(=O)c1ccccn1	Shiga toxin inh 57, Cycloheximide cs 29
O=C/C(=C\Nc1ccc(Br)cc1)c1nc2ccccc2o1	Pf growth 96h inconclusive
C#CCOCCOCCOCCNc1nc(N2CCN(C(=O)CCCCCCCCCCNC(=O)Cn3cc(CCCCCN)nn3)CC2)nc(N2CCN(C(=O)CCCCCCCCCCNC(=O)[C@@H](CCC(=O)O)n3cc(CCCCCN)nn3)CC2)n1	Pf growth 48h 13µM, Pf growth 96h inconclusive (no result: NS1 inh, Shiga toxin inh, Cycloheximide cs)
NNC(=O)c1ccc(COc2ccc3ccccc3c2)cc1	Pf growth 48h inconclusive, Shiga toxin inh 45.4, Pf growth 96h inconclusive, Cycloheximide cs 34.8

Compound activity deposited in PubChem BioAssay by National Center for Advancing Translational Sciences (NCATS).
